Assay [1] in a line: Nuclear factor erythroid 2-related factor 2/antioxidant responsive element (Nrf2/ARE) small molecule agonists: qHTS cell viability counter screen in human keratinocytes (AID 1919968; active means well fitted curve in the direction sought with a large enough effect in the repeat runs; an effect the other way counts as inactive or inconclusive; further: nearly all actives have a fitted effect of over 55% in size; further: potency means the concentration at half of the fitted maximal effect). The method, boiled down: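 Viability counter-screen: KeratinoSens reporter cells, DMSO-delivered compounds, 23 h at 37 C, CellTiter-Fluor fluorescence.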
(In general: Quantitative high-throughput screening tests each substance at several concentrations.)

The nature of assay [2]: Nuclear factor erythroid 2-related factor 2/antioxidant responsive element (Nrf2/ARE) small molecule agonists: luciferase reporter gene qHTS assay in human keratinocytes (AID 1919969). Further: nearly all actives have a fitted effect of over 35% in size. Further: potency means the concentration at half of the fitted maximal effect. Background: A reporter such as luciferase makes a cellular process visible.
The target of assay [3] is Gonadotropin-releasing hormone receptor (Homo sapiens) (UniProt P30968). As to the kind of experiment: Human gonadotropin-releasing hormone receptor (GnRHR) small molecule agonists, calcium flux assay in GnRHR-HEK293 cells (AID 1920063). Further: nearly all actives have a fitted effect of over 35% in size. Further: potency means the concentration at half of the fitted maximal effect. The method, boiled down: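 Tox21-format agonist screen using human GnRHR-expressing HEK293 cells and a fluorescent calcium dye; kinetic 3-min fluorescence reading after compound addition, 15-point concentration series run in triplicate.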
Gonadotropin-releasing hormone receptor (Homo sapiens), sequence (P30968 whole entry, looked up): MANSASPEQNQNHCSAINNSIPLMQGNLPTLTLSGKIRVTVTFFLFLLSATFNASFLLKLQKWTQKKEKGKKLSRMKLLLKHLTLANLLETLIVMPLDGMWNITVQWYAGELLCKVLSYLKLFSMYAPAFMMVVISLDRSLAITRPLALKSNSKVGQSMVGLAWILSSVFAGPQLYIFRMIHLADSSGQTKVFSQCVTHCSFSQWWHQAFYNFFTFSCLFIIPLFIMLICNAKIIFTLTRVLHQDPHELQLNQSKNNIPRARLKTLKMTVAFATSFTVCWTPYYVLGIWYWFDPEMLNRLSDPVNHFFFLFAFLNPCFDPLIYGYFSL

Assay [4] deals with KiSS-1 receptor (Homo sapiens) (UniProt Q969F8). As to the kind of experiment: Human kisspeptin (KISS1R) small molecule agonists, calcium flux assay in KISS1R-HEK293 cells (AID 1920064; active means well fitted curve in the direction sought with a large enough effect in the repeat runs; an effect the other way counts as inactive or inconclusive; further: potency means the concentration at half of the fitted maximal effect). The method, boiled down: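 Intracellular calcium mobilization in KISS1R-HEK293 cells was recorded by fluorescence (Ex/Em 480/540) for 3 min following compound addition to cells pre-loaded 1 h with calcium dye.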
KiSS-1 receptor (Homo sapiens), sequence (Q969F8 whole entry, looked up): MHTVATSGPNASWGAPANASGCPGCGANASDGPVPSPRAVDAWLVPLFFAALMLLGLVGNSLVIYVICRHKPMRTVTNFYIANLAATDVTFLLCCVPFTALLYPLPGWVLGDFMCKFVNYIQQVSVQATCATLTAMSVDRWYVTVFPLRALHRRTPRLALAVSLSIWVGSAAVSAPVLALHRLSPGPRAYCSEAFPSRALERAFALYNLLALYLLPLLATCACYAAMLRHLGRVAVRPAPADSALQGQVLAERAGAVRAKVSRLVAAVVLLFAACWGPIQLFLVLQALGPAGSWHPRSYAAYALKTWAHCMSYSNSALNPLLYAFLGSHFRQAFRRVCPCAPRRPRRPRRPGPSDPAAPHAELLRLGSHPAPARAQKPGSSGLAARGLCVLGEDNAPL
In general terms: Calcium flux is commonly read through the fluorescence of an indicator in the cells.

A short description of assay [5]: G protein-coupled receptor (GPCR) small molecule agonists, calcium flux assay: HEK293 wild type cell line counter screen (AID 1920065). Further: potency means the concentration at half of the fitted maximal effect. The method, boiled down:
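In this agonist-mode screen, ATP is the positive control and DMSO the vehicle. Cells grow 18 h before a 1 h dye incubation at 37 C; signal is taken at Ex/Em 480/540 over 3 min.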

Assay [6] can be described thus: p53 small molecule agonists, cell-based qHTS assay with human liver microsomes (AID 1963577).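 Further: p53 response element beta-lactamase reporter cells with liver microsomes plus NADPH.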 Put shortly:
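16 h, 37 C exposure of p53RE-bla cells to compounds with human liver microsomes and NADPH (0.5 mg/mL final each); detection via LiveBLAzer mixture, 2 h dark at room temperature.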

The nature of assay [7]: p53 small molecule agonists, cell-based qHTS assay with rat liver microsomes (AID 1963578). The method, boiled down: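 With rat liver microsomes and NADPH present (0.5 mg/mL final each), p53RE-bla cells are treated with compound for 16 h at 37 C. LiveBLAzer detection mixture is then applied for 2 h at room temperature in the dark.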
A short description of assay [8]: p53 small molecule agonists, cell-based qHTS assay with human liver microsomes: qHTS cell viability counter screen (AID 1963579). Further: nearly all actives have a fitted effect of over 45% in size. Further: potency means the concentration at half of the fitted maximal effect. The method, boiled down: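 In this multiplexed counter screen, the reporter plates were subsequently treated with CellTiter-Glo so that cell viability, reflected by luminescence, could be recorded for p53RE-bla cells dosed 16 h with compounds under microsomal activation (HLM and NADPH).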

Assay [9] in a line: p53 small molecule agonists, cell-based qHTS assay with rat liver microsomes: qHTS cell viability counter screen (AID 1963580). Further: nearly all actives have a fitted effect of over 45% in size. Further: potency means the concentration at half of the fitted maximal effect. The method, boiled down:
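Viability is assessed in parallel with the p53 reporter read: HCT-116 p53RE-bla cells receive compounds plus rat microsomes and NADPH (0.5 mg/mL final apiece), incubate 16 h at 37 C, and then CellTiter-Glo luminescence is recorded.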

Assay [10] is described as follows: p53 small molecule agonists, cell-based qHTS assay: qHTS cell viability counter screen (AID 1963581). Further: nearly all actives have a fitted effect of over 45% in size. Further: potency means the concentration at half of the fitted maximal effect. Put shortly:
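Compounds are pinned onto HCT-116 p53RE-bla cells and left 16 h at 37 C. Following the reporter FRET read, ATP is quantified by CellTiter-Glo luminescence after 30 min at room temperature.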

Assay [11] can be described thus: p53 small molecule agonists, cell-based qHTS assay (AID 1963582; active means well fitted activation curve with a large enough effect in the signal ratio in the repeat runs, not every such curve was filed as active; the % refers to the signal ratio). Put shortly: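 Agonist activity was scored from beta-lactamase FRET fluorescence in p53RE-bla cells treated 16 h at 37 C with compounds in DMSO, substrate incubation being 2 h at room temperature.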
Assay [12] has as its target 5-hydroxytryptamine receptor 2A (Homo sapiens) (UniProt P28223). Put plainly: 5-hydroxytryptamine receptor 2A (HTR2A) small molecule antagonists, cell-based qHTS assay (AID 1963586). Further: nearly all actives have a fitted effect of over 45% in size. Further: potency means the concentration at half of the fitted maximal effect. Put shortly:
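Antagonist-mode intracellular calcium assay: DOI (4 nM) added after 5 min compound pre-incubation at room temperature to dye-loaded HTR2A-CHO cells. Fluorescence followed for 3 min, sampled every second.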

The target is the same in assay [13]. Put plainly: 5-hydroxytryptamine receptor 2A (HTR2A) small molecule agonists, cell-based qHTS assay (AID 1963587). Further: nearly all actives have a fitted effect of over 30% in size. Further: potency means the concentration at half of the fitted maximal effect. Put shortly:
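CHO cells stably expressing human HTR2A, plated 18 h, loaded with calcium dye 1 h at 37 C. Agonist mode: compounds added and intracellular calcium fluorescence recorded kinetically for 2 min at 1 sec intervals.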

Assay [14] deals with Muscarinic acetylcholine receptor M1 (Homo sapiens) (UniProt P11229). As to the kind of experiment: Cholinergic receptor muscarinic 1 (CHRM1) small molecule antagonists, cell-based qHTS assay (AID 1963588). Further: nearly all actives have a fitted effect of over 40% in size. The method, boiled down:
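CHRM1-CHO calcium-flux assay, antagonist mode. Cells were seeded 18 h, dye-loaded 1 h at 37 C and given compound for 5 min at RT, then acetylcholine was added at 50nM. FDSS fluorescence was read 3 min; 15 concentrations, three runs.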

The target is the same in assay [15]. Put plainly: Cholinergic receptor muscarinic 1 (CHRM1) small molecule agonists, cell-based qHTS assay (AID 1963589). Further: nearly all actives have a fitted effect of over 35% in size. Further: potency means the concentration at half of the fitted maximal effect. The method, boiled down: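 Stable CHRM1-CHO cells (human receptor) were incubated 18 h, dye-loaded for 1 h at 37 C and exposed to test compounds for agonist activity, with calcium-dependent fluorescence followed kinetically.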
Assay [16] addresses Beta-2 adrenergic receptor (Homo sapiens) (UniProt P07550). As to the kind of experiment: Adrenergic beta2 receptor (ADRB2) small molecule antagonists, cell-based qHTS assay (AID 1963592). Further: nearly all actives have a fitted effect of over 50% in size. Further: potency means the concentration at half of the fitted maximal effect. Put shortly: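 Cells (CHO, stable ADRB2 overexpression) incubated 18-20hr at 37C; compounds added from DMSO; agonist mix (1nM isoproterenol, 100uM IBMX, 25uM Ro-20-1724) added; 0.5hr RT; d2-cAMP and anti-cAMP-cryptate added; 1hr RT; 665/615 nm read.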

In assay [17] the target is D(2) dopamine receptor (Homo sapiens) (UniProt P14416). Put plainly: Dopamine D2 receptor (DRD2) small molecule agonists, cell-based qHTS assay (AID 1963594). Further: nearly all actives have a fitted effect of over 35% in size. The method, boiled down: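 HEK293 cells stably expressing human DRD2, pre-treated with PDE inhibitor Ro20-1724 (0.1 mM final) and compound 10 min at room temperature, then stimulated with NKH477 (200nM […]) for 30 min. cAMP read by HTRF (665/620 nm).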
D(2) dopamine receptor (Homo sapiens), sequence (P14416 whole entry, looked up): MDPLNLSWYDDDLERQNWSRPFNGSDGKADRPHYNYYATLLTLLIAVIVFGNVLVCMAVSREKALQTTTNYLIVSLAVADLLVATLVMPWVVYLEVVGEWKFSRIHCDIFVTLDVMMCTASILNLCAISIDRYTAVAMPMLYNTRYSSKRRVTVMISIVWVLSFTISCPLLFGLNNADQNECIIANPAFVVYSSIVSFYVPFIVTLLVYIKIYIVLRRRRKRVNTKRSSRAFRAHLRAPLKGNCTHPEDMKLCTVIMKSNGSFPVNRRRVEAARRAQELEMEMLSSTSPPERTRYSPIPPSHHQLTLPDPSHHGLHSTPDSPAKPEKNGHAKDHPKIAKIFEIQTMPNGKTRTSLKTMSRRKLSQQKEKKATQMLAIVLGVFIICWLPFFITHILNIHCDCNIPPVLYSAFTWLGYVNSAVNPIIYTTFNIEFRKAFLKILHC

For assay [18] the target is unchanged. As to the kind of experiment: Dopamine D2 receptor (DRD2) small molecule antagonists, cell-based qHTS assay (AID 1963595; active means well fitted inhibition curve with a large enough effect in the signal ratio in the repeat runs, with a control signal flat; the % refers to the signal ratio; further: potency means the concentration at half of the fitted maximal effect). The method, boiled down: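 Cells were plated and grown for 24 h at 37 °C. Ro20-1724 (0.1 mM final) went in first, then compound for 10 min. NKH477 (200 nM) with quinpirole (12 nM) followed for 30 min at RT, then HTRF detection reagents for 1 h.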

Assay [19] in a line: cAMP Responsive Elements (CRE) small molecule agonists, cell-based qHTS assay (AID 1963590). The method, boiled down: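 FRET-based beta-lactamase readout (LiveBLAzer B/G, 2 h RT) quantified CRE activation in HEK 293T CRE-bla cells after 3 h treatment with DMSO-dissolved compounds.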
Assay [20] in a line: cAMP Responsive Elements (CRE) small molecule antagonists, cell-based qHTS assay (AID 1963591; active means well fitted inhibition curve with a large enough effect in the signal ratio in the repeat runs, not every such curve was filed as active; the % refers to the signal ratio). Put shortly: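 qHTS in CRE-bla HEK 293T cells: compound in DMSO, then 0.25 uM NKH477 (final), 3 h at 37 °C/5% CO2; beta-lactamase FRET read-out after 2 h substrate incubation.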

Each structure is given as a SMILES string. Unmarked numbers belong to inactive results. Results filed as inconclusive are left out. Active and inactive are the calls of the source. Unless noted, the call rests on the fitted dose curve.

5-hydroxytryptamine receptor 2A (Homo sapiens), sequence (P28223 whole entry, looked up): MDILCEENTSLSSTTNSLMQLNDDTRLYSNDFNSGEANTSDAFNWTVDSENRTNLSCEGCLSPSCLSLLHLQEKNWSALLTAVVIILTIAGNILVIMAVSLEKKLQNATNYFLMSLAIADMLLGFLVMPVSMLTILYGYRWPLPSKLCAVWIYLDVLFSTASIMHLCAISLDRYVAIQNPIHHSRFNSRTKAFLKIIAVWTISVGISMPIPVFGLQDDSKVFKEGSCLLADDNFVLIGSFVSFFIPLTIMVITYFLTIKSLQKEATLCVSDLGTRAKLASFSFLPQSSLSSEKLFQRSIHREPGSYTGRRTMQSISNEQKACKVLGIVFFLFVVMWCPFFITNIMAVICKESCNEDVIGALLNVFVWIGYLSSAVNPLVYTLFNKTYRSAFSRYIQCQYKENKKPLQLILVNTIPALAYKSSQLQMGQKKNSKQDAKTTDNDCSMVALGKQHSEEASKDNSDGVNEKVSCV
Beta-2 adrenergic receptor (Homo sapiens), sequence (P07550 whole entry, looked up): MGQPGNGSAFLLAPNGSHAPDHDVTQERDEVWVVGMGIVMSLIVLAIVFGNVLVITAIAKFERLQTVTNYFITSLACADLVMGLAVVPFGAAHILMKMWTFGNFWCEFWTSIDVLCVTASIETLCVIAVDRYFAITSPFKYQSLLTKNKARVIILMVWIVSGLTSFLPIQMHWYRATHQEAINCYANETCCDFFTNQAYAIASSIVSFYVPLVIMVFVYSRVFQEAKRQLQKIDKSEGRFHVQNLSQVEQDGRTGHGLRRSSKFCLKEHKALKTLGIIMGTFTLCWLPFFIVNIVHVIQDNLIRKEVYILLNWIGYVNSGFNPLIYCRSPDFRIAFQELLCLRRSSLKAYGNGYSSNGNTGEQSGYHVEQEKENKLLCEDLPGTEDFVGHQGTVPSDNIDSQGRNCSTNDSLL
Muscarinic acetylcholine receptor M1 (Homo sapiens), sequence (P11229 whole entry, looked up): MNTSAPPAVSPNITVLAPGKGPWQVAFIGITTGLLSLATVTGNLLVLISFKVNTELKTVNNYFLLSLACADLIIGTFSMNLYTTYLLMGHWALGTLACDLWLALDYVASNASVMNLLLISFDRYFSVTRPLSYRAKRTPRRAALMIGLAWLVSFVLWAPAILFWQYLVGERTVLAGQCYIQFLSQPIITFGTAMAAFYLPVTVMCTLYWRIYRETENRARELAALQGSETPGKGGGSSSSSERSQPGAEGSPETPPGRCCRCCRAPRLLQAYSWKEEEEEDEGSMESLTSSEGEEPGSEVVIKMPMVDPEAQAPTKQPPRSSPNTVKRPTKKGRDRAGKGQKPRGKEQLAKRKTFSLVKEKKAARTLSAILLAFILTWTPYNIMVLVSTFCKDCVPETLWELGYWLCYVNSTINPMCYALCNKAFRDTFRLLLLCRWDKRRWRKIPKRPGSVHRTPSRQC

In the case of `C=CCOC(C)=O`, the Potency result in assay [1], in assay [2], in [3], in assay [4], in assay [5] and in assay [6] was “inactive” in each case. For the same molecule, the Potency result in assay [7], in assay [8], in [9], in assay [10], in [11] and in assay [12] was “inactive” throughout. Besides, the Potency result in [13], in [14], in [15], in assay [16], in [17] and in assay [18] was “inactive” throughout.

As for `C[N+](C)(C)CCOC(=O)C(O)(c1ccccc1)c1ccccc1`, the Potency result in assay [1], in assay [2], in [3], in [4], in [5] and in assay [6] was “inactive” throughout. Besides, the Potency result in assay [7], in [8], in [9], in assay [10], in [11] and in [12] was “inactive” throughout. The Potency entry in assay [13], in [15], in assay [19], in assay [20], in assay [16] and in [18] was “inactive” in each case.

Turning to `BrCBr`, the Potency entry in assay [1], in assay [2], in assay [3], in [4], in [5] and in [6] was “inactive” each time. Further, the Potency result in assay [7], in assay [8], in [9], in assay [10], in assay [11] and in assay [12] was “inactive” each time. Also, the Potency result in [13], in assay [14], in assay [15], in [19], in [20] and in [16] was “inactive” each time. The Potency result in assay [18] is “inactive”.

On to `ClCCCCl`, for which the Potency entry in assay [1], in assay [2], in [3], in assay [4], in assay [5] and in assay [6] was “inactive” each time. The Potency result in [7], in assay [8], in assay [9], in assay [10], in [11] and in assay [12] was “inactive” in each case. Further, the Potency entry in [13], in [15], in assay [19], in assay [20], in assay [16] and in assay [17] was “inactive” each time. In assay [18], the Potency entry is “inactive”.

In the case of `CN(CCCC(O)c1cccnc1)N=O` (configuration not stated), the Potency result in assay [1], in assay [2], in assay [3], in assay [4], in assay [5] and in assay [6] was “inactive” throughout. The Potency entry in assay [7], in assay [8], in assay [9], in assay [11], in [12] and in [13] was “inactive” each time. For the same molecule, the Potency result in assay [14], in [15], in assay [19], in assay [20], in assay [16] and in [17] was “inactive” each time. Besides, in [18], the Potency result was “inactive”.

Regarding `CCN(CCO)CCn1c(Cc2ccccc2)nc2c1c(=O)n(C)c(=O)n2C`, the Potency result in [1], in [2], in assay [3], in assay [4], in assay [5] and in assay [6] was “inactive” each time. The Potency entry in assay [7], in assay [8], in [9], in assay [11], in assay [12] and in assay [13] was “inactive” throughout. Besides, the Potency result in [14], in assay [15], in assay [19], in assay [16], in assay [17] and in assay [18] was “inactive” throughout.

Turning to `C=CC(=O)[O][Sn]([CH2]CCC)([CH2]CCC)[CH2]CCC`, the Potency was 0.969 µM (active) in assay [1]; 1.37 µM (active) in assay [2]; 5.49 µM (active) in assay [3]; 19.5 µM (active) in assay [4]; 38.9 µM (active) in [5]; 5.13 µM (active) in assay [8]. Besides, the Potency was 8.14 µM (active) in [9]; 1.62 µM (active) in assay [10]; 3.75 µM (active) in [12]; 12.3 µM (active) in assay [13]; 11 µM (active) in [15]; 0.969 µM (active) in assay [16]. Further, the Potency in assay [18] was 2.43 µM (active). Further, the Potency result in [6], in assay [7] and in assay [17] was “inactive” each time.
